In PubChem BioAssay (NCI) one finds growth inhibition data, which are given here for 10 compounds.

Assay [1] is described as follows: NCI Yeast Anticancer Drug Screen. Data for the rad50 strain (AID 155).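 Further: 0% = growth of vehicle-only cultures of the same strain.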 As to conditions: S. cerevisiae rad50 strain growth inhibition, active compounds read high. The method in brief:
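Compounds were tested on a yeast strain with an engineered DNA damage repair alteration; the reported value is growth inhibition normalised to vehicle treatment.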

Assay [2] can be described thus: NCI Yeast Anticancer Drug Screen. Data for the mec2-1 strain (AID 157). As to conditions: S. cerevisiae mec2-1 strain, active compounds read high. The method, boiled down: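 Cells of the genetically defined mec2-1 yeast strain are incubated with test compound. Inhibition of growth is calculated against vehicle-treated controls.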
A short description of assay [3]: NCI Yeast Anticancer Drug Screen. Data for the sgs1 mgt1 strain (AID 161).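 Further: 0% = growth of cultures given vehicle only.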 Particulars: S. cerevisiae sgs1 mgt1 strain, active compounds read high. The method in brief:
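Inhibition of yeast growth, normalised to vehicle-treated controls, is reported for a strain bearing genetic alterations in DNA damage repair.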

Assay [4] in a line: NCI Yeast Anticancer Drug Screen. Data for the cln2 rad14 strain (AID 165).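 Further: 0% = growth equal to vehicle treated cultures.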 As to conditions: S. cerevisiae cln2 rad14 strain, active compounds read high. The method, boiled down: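 The screen exposed genetically defined yeast (cln2 rad14) to test compounds and scored growth inhibition relative to vehicle-treated controls.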
Assay [5] is described as follows: NCI Yeast Anticancer Drug Screen. Data for the bub3 strain (AID 167). Particulars: S. cerevisiae bub3 mutant strain, active compounds read high. The method, boiled down: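 Growth of a checkpoint-deficient yeast mutant is measured after compound exposure. Values represent inhibition relative to vehicle.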
Assay [6] is described as follows: NCI Yeast Anticancer Drug Screen. Data for the mlh1 rad18 strain (AID 175). As to conditions: S. cerevisiae mlh1 rad18 strain growth inhibition, active compounds read high. The method in brief: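 Compound-treated yeast growth, normalised to vehicle controls. Strain bears defined DNA repair mutations.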
Where [7] appears, read: at 5.0 µM (retest, dose inferred, filed as 0.5).
The mark [8] stands for this setting: at 50.0 µM (retest, dose inferred, filed as 5.0).

Molecules are shown by their SMILES. About 79,000 compounds went through this panel and 15% of them were active in at least one assay; those are over-represented in the sample as a whole. Values without a mark were called inactive. Activity calls are given as the source filed them. No stated cut-off is given here; in the data, active means growth inhibition above about 70%; inactive means the rest.

`O=S(NCc1ccccc1)c1ccccc1` (stereo not given): the growth inhibition in assay [1] (setting [7]) is -2%; in assay [1] (setting [8]) it was 13%; in assay [1] (at 50.0 µM), 25.6%; in assay [2] (setting [7]), 0%; in assay [2] (setting [8]), 8%; in assay [2] (at 50.0 µM), 28.7%. Further, the growth inhibition in assay [3] (setting [7]) is -2%; in assay [3] (setting [8]), -1%; in assay [3] (at 50.0 µM), 43.3%; in assay [4] (setting [7]), -3%; in assay [4] (setting [8]) it was 4%; in assay [4] (at 50.0 µM) it was 39.4%. In addition, the growth inhibition was 0% in assay [5] (setting [7]); 10% in assay [5] (setting [8]); 36.3% in assay [5] (at 50.0 µM); -1% in assay [6] (setting [7]); 15% in assay [6] (setting [8]); 75.7% (active) in assay [6] (at 50.0 µM).
Turning to `Nc1ccc2nc(N)sc2c1`, the growth inhibition in assay [1] (setting [7]) was -5%; in assay [1] (setting [8]), 8%; in assay [1] (at 50.0 µM), 20.1%; in assay [2] (setting [7]), -6%; in assay [2] (setting [8]) it was 2%; in assay [2] (at 50.0 µM), -3.75%. Besides, the growth inhibition in assay [3] (setting [7]) was 0%; in assay [3] (setting [8]), -47%; in assay [3] (at 50.0 µM) it was 18.5%; in assay [4] (setting [7]) it was 0%; in assay [4] (setting [8]), 2%; in assay [4] (at 50.0 µM), 42.9%. Also, the growth inhibition in assay [5] (setting [7]) is -2%; in assay [5] (setting [8]), 90% (active); in assay [5] (at 50.0 µM) it was -15.2%; in assay [6] (setting [7]), -4%; in assay [6] (setting [8]), 4%; in assay [6] (at 50.0 µM), -6.65%.
For the compound `CCCCCN(CCCCC)CC(C)(C)C(O)c1ccc(OC)c2ccccc12` (stereo not given), the growth inhibition in assay [1] (setting [7]) is -2%; in assay [1] (setting [8]), 42%; in assay [1] (at 50.0 µM), 51.9%; in assay [2] (setting [7]) it was -4%; in assay [2] (setting [8]) it was 18%; in assay [2] (at 50.0 µM) it was 47.6%. The growth inhibition in assay [3] (setting [7]) is 1%; in assay [3] (setting [8]), 81% (active); in assay [3] (at 50.0 µM), 52.5%; in assay [4] (setting [7]), -4%; in assay [4] (setting [8]), 27%; in assay [4] (at 50.0 µM), 86.9% (active). Also, the growth inhibition was 0% in assay [5] (setting [7]); 64% in assay [5] (setting [8]); 33.2% in assay [5] (at 50.0 µM); -2% in assay [6] (setting [7]); 57% in assay [6] (setting [8]); 77.3% (active) in assay [6] (at 50.0 µM).
Regarding `[N-]=[N+]=NCC(O)c1ccc2c(c1)[nH]c1ccccc12` (stereo not given), the growth inhibition in assay [1] (setting [7]) is -11%; in assay [1] (setting [8]), 30%; in assay [1] (at 50.0 µM), 47.9%; in assay [2] (setting [7]), -7%; in assay [2] (setting [8]), 30%; in assay [2] (at 50.0 µM), 29.6%. Besides, the growth inhibition in assay [3] (setting [7]) is -5%; in assay [3] (setting [8]), 41%; in assay [3] (at 50.0 µM), 27.6%; in assay [4] (setting [7]) it was -8%; in assay [4] (setting [8]), 23%; in assay [4] (at 50.0 µM), 81.8% (active). The growth inhibition in assay [5] (setting [7]) is -4%; in assay [5] (setting [8]), 36%; in assay [5] (at 50.0 µM), 64%; in assay [6] (setting [7]), 24%; in assay [6] (setting [8]), 68%; in assay [6] (at 50.0 µM) it was 75.4% (active).
Turning to `N=Nc1c(OC(=O)Nc2cccc(Cl)c2)[nH]c2ccccc12`, the growth inhibition in assay [1] (setting [7]) is 36%; in assay [1] (setting [8]), 99% (active); in assay [1] (at 50.0 µM) it was 98.7% (active); in assay [2] (setting [7]), 14%; in assay [2] (setting [8]) it was 99% (active); in assay [2] (at 50.0 µM), 98.8% (active). Further, the growth inhibition is 28% in assay [3] (setting [7]); 99% (active) in assay [3] (setting [8]); 99% (active) in assay [3] (at 50.0 µM); 15% in assay [4] (setting [7]); 99% (active) in assay [4] (setting [8]); 98.2% (active) in assay [4] (at 50.0 µM). Besides, the growth inhibition in assay [5] (setting [7]) was 1%; in assay [5] (setting [8]) it was 99% (active); in assay [5] (at 50.0 µM), 98.4% (active); in assay [6] (setting [7]) it was 33%; in assay [6] (setting [8]) it was 99% (active); in assay [6] (at 50.0 µM), 99.1% (active).
Take `O=C1c2ccccc2C2(O)c3cc4ccccc4cc3OC12O` (stereo not given): the growth inhibition in assay [1] (setting [7]) is -7%; in assay [1] (setting [8]), 41%; in assay [1] (at 50.0 µM), 52.2%; in assay [2] (setting [7]) it was -15%; in assay [2] (setting [8]), 19%; in assay [2] (at 50.0 µM) it was 52.2%. Besides, the growth inhibition in assay [3] (setting [7]) is -16%; in assay [3] (setting [8]), 6%; in assay [3] (at 50.0 µM), 43%; in assay [4] (setting [7]) it was -10%; in assay [4] (setting [8]), 44%; in assay [4] (at 50.0 µM) it was 37%. The growth inhibition in assay [5] (setting [7]) is -6%; in assay [5] (setting [8]) it was 59%; in assay [5] (at 50.0 µM) it was 44%; in assay [6] (setting [7]) it was -24%; in assay [6] (setting [8]), 55%; in assay [6] (at 50.0 µM) it was 72.7% (active).
For the compound `Cc1cc(Cl)ccc1Nc1sc(C(=O)c2cc3cc(Cl)ccc3o2)c(N)c1C#N`, the growth inhibition in assay [1] (setting [7]) is 16%; in assay [1] (setting [8]), 53%; in assay [1] (at 50.0 µM), 23.7%; in assay [2] (setting [7]), -3%; in assay [2] (setting [8]), 48%; in assay [2] (at 50.0 µM) it was 45.5%. The growth inhibition is 8% in assay [3] (setting [7]); 65% in assay [3] (setting [8]); 45% in assay [3] (at 50.0 µM); 6% in assay [4] (setting [7]); 84% (active) in assay [4] (setting [8]); 83% (active) in assay [4] (at 50.0 µM). Moreover, the growth inhibition in assay [5] (setting [7]) was 13%; in assay [5] (setting [8]), 55%; in assay [5] (at 50.0 µM), 50.1%; in assay [6] (setting [7]) it was -7%; in assay [6] (setting [8]), 66%; in assay [6] (at 50.0 µM) it was 36.5%.
Turning to `COC(=O)C1=C(NC(=O)Nc2ccc(Cl)cc2)OC(C)(C)C1c1ccc(Cl)cc1` (stereo not given), the growth inhibition in assay [1] (setting [7]) was 87% (active); in assay [1] (setting [8]), 88% (active); in assay [1] (at 50.0 µM) it was 96.5% (active); in assay [2] (setting [7]) it was 94% (active); in assay [2] (setting [8]), 94% (active); in assay [2] (at 50.0 µM) it was 98% (active). Also, the growth inhibition in assay [3] (setting [7]) is 85% (active); in assay [3] (setting [8]) it was 92% (active); in assay [3] (at 50.0 µM), 97.1% (active); in assay [4] (setting [7]), 80% (active); in assay [4] (setting [8]), 87% (active); in assay [4] (at 50.0 µM), 94.8% (active). The growth inhibition was 89% (active) in assay [5] (setting [7]); 89% (active) in assay [5] (setting [8]); 95.4% (active) in assay [5] (at 50.0 µM); 85% (active) in assay [6] (setting [7]); 89% (active) in assay [6] (setting [8]); 96.8% (active) in assay [6] (at 50.0 µM).
For the compound `O=C(O)c1cccc(N=Nc2c(S(=O)(=O)O)ccc3c2C(=O)c2ccccc2C3=O)c1O`, the growth inhibition in assay [1] (setting [7]) was 17%; in assay [1] (setting [8]), 38%; in assay [1] (at 50.0 µM), 30.4%; in assay [2] (setting [7]), 8%; in assay [2] (setting [8]) it was 17%; in assay [2] (at 50.0 µM) it was 36.8%. The growth inhibition was 8% in assay [3] (setting [7]); 38% in assay [3] (setting [8]); -2.5% in assay [3] (at 50.0 µM); -21% in assay [4] (setting [7]); 17% in assay [4] (setting [8]); 71.1% (active) in assay [4] (at 50.0 µM). Besides, the growth inhibition is -11% in assay [5] (setting [7]); 25% in assay [5] (setting [8]); -15.2% in assay [5] (at 50.0 µM); 29% in assay [6] (setting [7]); 28% in assay [6] (setting [8]); 85.6% (active) in assay [6] (at 50.0 µM).
For the compound `C/C(=N\NC(=O)N/N=C(\C)c1ccccn1)c1ccccn1`, the growth inhibition is 0% in assay [1] (setting [7]); 16% in assay [1] (setting [8]); -6.55% in assay [1] (at 50.0 µM); -18% in assay [2] (setting [7]); -16% in assay [2] (setting [8]); 16.8% in assay [2] (at 50.0 µM). Further, the growth inhibition is 7% in assay [3] (setting [7]); 24% in assay [3] (setting [8]); 35.9% in assay [3] (at 50.0 µM); -21% in assay [4] (setting [7]); 1% in assay [4] (setting [8]); 2.95% in assay [4] (at 50.0 µM). Also, the growth inhibition in assay [5] (setting [7]) is 2%; in assay [5] (setting [8]), -13%; in assay [5] (at 50.0 µM) it was 35.5%; in assay [6] (setting [7]), 14%; in assay [6] (setting [8]) it was -6%; in assay [6] (at 50.0 µM), -5.95%.
